High-throughput results deposited in PubChem by National Center for Advancing Translational Sciences (NCATS).
Rab9 prom act – activates the Rab9 promoter; hit rate 2.8% among 320,000; Huh7 Rab9 promoter-luciferase reporter, luminescence, 24 h; Potency, µM (series often up to 9.22 µM), inactives show at the top dose activation, negative = inhibition, actives largely listed as activators; note: % of control where 0% means no effect; nearly all actives have a fitted effect of over 60% in size
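Quantitative HTS format; Huh7 Rab9-luciferase reporter cells (1500/well) receive compound 2 h post-plating, incubate 24 h at 37 °C, then get luciferase reagent for 10 min before luminescence reading.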
FLuc counter – inhibits or activates purified firefly luciferase, miR-21 counter-screen. P08659. purified FLuc, Km substrates, luminescence inhibition. Potency, µM (top dose mostly 57.5 µM), inactives show at the top dose activity change, negative = inhibition, hits mostly inhibitors. hit rate 6.9% among 360,000. AID 588342;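 note: plate controls were vehicle for no effect and reference inhibitor for full effect; nearly all actives have a fitted effect of over 55% in size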
Target sequence (P08659 whole entry, looked up): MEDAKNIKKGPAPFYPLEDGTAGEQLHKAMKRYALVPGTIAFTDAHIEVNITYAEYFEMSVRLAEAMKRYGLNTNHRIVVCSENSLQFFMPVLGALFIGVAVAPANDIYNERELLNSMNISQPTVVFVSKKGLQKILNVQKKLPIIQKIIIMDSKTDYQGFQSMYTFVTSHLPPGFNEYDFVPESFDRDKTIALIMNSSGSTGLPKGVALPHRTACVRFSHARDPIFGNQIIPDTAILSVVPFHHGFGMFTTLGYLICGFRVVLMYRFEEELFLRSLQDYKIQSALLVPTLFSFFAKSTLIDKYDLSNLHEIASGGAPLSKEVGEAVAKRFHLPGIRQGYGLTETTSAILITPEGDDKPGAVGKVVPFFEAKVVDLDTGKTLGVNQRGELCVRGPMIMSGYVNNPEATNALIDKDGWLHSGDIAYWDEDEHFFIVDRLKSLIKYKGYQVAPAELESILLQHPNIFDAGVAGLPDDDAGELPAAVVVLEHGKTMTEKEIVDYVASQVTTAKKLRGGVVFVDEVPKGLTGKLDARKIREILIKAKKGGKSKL
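Purified P. pyralis luciferase (10nM final) with 10uM D-luciferin and 10uM ATP (Km levels) in 50mM Tris acetate pH 7.5, 10mM Mg acetate, 0.01% Tween-20, 0.05% BSA; qHTS 6-point titration, ~60 µM downward; luminescence read.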
SMN2 splice up – SMN2 splice variant enhancement. HEK293 SMN2-luciferase splicing reporter, luminescence, 30-36 h. Potency, µM (highest dose often 46.1 µM), for inactives: top-dose activity change, positive = activation, hits mostly activators. hit rate 2.8% among 210,000. AID 1458; note: % of control where 0% means no effect; nearly all actives have a fitted effect of over 55% in size
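HEK293 cells carry an SMN2 […]–luciferase reporter in which exon 7 inclusion puts luciferase in frame. Cells were plated 10-12 h before compound addition, then incubated 30-36 h at 37C. ONE-Glo luminescence was read; sodium butyrate at 4.5 mM final served as control.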
KinaseGlo FLuc – Kinase-Glo luciferase inhibition (counter-screen); Q27757; Kinase-Glo luciferase, ATP luminescence, 8 min; Potency, µM (doses to about 38.3 µM), inactives show top-dose activity change, negative = inhibition, usual class: inhibitors; hit rate 0.28% among 200,000; AID 1379; note: % is set by controls: 0 for no effect and ±100 for the full control effect; nearly all actives have a fitted effect of over 60% in size
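Recombinant Kinase-Glo luciferase, 10 uM ATP (linear range), luciferin; imidazole pH 7.2 / KCl / MgCl2 / Tween / BSA buffer; 8 min RT; luminescence.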
NPC1 prom act – activates the NPC1 promoter | Potency, µM (series often up to 9.22 µM), without a hit: at the highest dose activation, most hits filed as activators | Huh7 NPC1 promoter luciferase reporter, 24 h | hit rate 2.4% among 320,000 | AID 485313; note: % of control where 0% means no effect; nearly all actives have a fitted effect of over 60% in size
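NPC1 promoter–luciferase Huh7 cells; 24 h compound; luminescence.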
ELG1 genotoxic – induces genotoxicity in HEK293T cells with luciferase-tagged ELG1 | HEK293T ELG1-luciferase reporter, luminescence, 16 h | Potency, µM (top dose mostly 46 µM), for inactives: top-dose activity change, positive = activation, actives largely listed as activators | hit rate 1.3% among 330,000; note: % of control where 0% means no effect; nearly all actives have a fitted effect of over 60% in size
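HEK293T cells expressing luciferase-tagged ELG1 were treated with compound or DMSO for 16 hr at 37°C. Luciferase activity was then read after 30 min with ONE-Glo at room temperature; rising signal flags genetic stress.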
* marks the source's active call; other numbers are inactive results; ? = inconclusive; nt = not tested or not shown. The list is not random: actives were taken first. Their share in the collection is about 7.5%. Calls come from the whole dose curve; as a rule, active = well fitted curve in the direction sought with a large enough effect; inconclusive = small, poorly fitted or top-dose-only effect, or another doubt; inactive = no such curve, though single readings can be large; an effect the other way counts as inactive or inconclusive. Potency is the fitted concentration of half-maximal effect.

SMILES	Rab9 prom act	FLuc counter	SMN2 splice up	KinaseGlo FLuc	NPC1 prom act	ELG1 genotoxic
CCN(CCCNC(=O)CN1N=C(c2ccc(OC)cc2)CCC1=O)c1cccc(C)c1	nt	-6.9%	nt	nt	nt	nt
CC(=O)c1nnn(-c2ccc(F)cc2F)c1C	3.4%	-0.3%	nt	nt	-1.2%	-0.4%
CN(C(=O)c1ccc(COc2ccccc2Cl)o1)c1ccccc1	-6.5%	-4.5%	nt	nt	19.8%	-1.4%
Cc1nc(SCC(=O)Nc2nc3ccccc3s2)c(C#N)c(C)c1C	-48.2%	2.13µM*	-101.9%	-3.1%	-26.2%	-12.4%
CCc1c(O)nc(SCC(=O)Nc2nc3ccccc3s2)n(-c2ccccc2)c1=O	-1.8%	-7.5%	nt	nt	-1.3%	0.4%
O=C(N/N=C/c1c[nH]c2ccccc12)c1ccc(O)c(O)c1	8.8%	2.39µM*	nt	nt	-2.2%	-0.4%
COC(=O)c1ccc(NC(=O)c2cccc(NC(=O)c3ccco3)c2)cc1	8.2%	-13.7%	nt	nt	-8.8%	0.5%
CN(C(=O)c1cccc(COc2ccc(Cl)cc2Cl)c1)c1ccccc1	1µM*	12µM*	3.16µM*	0.7%	0.631µM*	2.06µM*
Cc1nn2c(=O)cc(COC(=O)c3ccc(NC(=O)COc4ccc(C)c(C)c4)cc3)nc2s1	nt	0.0%	nt	nt	nt	nt
CCCCN=C1NN=C(c2ccc3c(c2)OCCO3)CS1	0.891µM*	3.01µM*	nt	-24.1%	1.26µM*	1.83µM*
NS(=O)(=O)c1cccc(NC(=O)CCSc2ccccc2Cl)c1	?	16.9µM*	?	-3.6%	?	?
COc1cccc(CNC(=O)c2oc3c(c2C)-c2nn(Cc4cccc(Cl)c4)cc2CC3)c1OC	nt	-3.8%	nt	nt	nt	nt
COc1ccc(-n2nc(C(=O)NCC(=O)N3CCN(Cc4ccccc4)CC3)c3ccccc3c2=O)cc1	-2.7%	?	nt	nt	-2.8%	-15.8%
COC(=O)c1ccc(NC(=O)CSc2ccc(-c3sc(-c4ccccc4)nc3C)nn2)cc1	nt	-16.1%	nt	nt	nt	nt
O=C(c1cc(-c2ccc3c(c2)OCO3)on1)N1CCN(c2ccccc2)CC1	?	3.79µM*	-27.2%	-21.2%	2.82µM*	?
O=CN/N=C/c1c(O)ccc2ccccc12	-28.7%	-1.2%	nt	nt	-33.2%	0.0%
COc1ccc(CNc2ccc3c(c2)nc(C)n3C)cc1	1.41µM*	9.53µM*	11.2µM*	-3.3%	2.51µM*	?
CC1CCN(C2=NC(=O)/C(=C/c3ccccc3F)S2)CC1	14.8%	3.38µM*	nt	nt	?	9.2µM*
Cc1nn2c(=O)cc(COC(=O)c3c(F)cccc3Cl)nc2s1	3.98µM*	?	nt	nt	3.98µM*	?
c1ccc(-c2csc(-n3cccn3)n2)cc1	22.9%	26.9µM*	0.6%	-4.2%	19.3%	2.3%
O=C(NCc1ccc(Cl)cc1)C(=O)NCC(c1ccc2c(c1)OCO2)N1CCOCC1 (stereo unspecified)	nt	-1.4%	nt	nt	nt	nt
O=C(O)CCC(=O)Nc1ccc(-c2nc3ccc(C(=O)c4ccccc4)cc3[nH]2)cc1	2.9%	10.7µM*	nt	nt	0.1%	9.4%
Clc1ccc(Cn2nnc(-c3ccccc3)n2)cc1	13.2%	?	29.3%	1.5%	10.1%	13.8%
O=C(O)CCCCCn1c(O)c(C=C2N=c3ccccc3=N2)sc1=S	-3.3%	9.53µM*	-4.3%	0.2%	0.1%	-1.1%
CNC(=O)c1ccc(-c2ccc(F)cc2)s1	?	9.53µM*	?	-8.9%	?	18.4µM*
SMILES	Rab9 prom act	FLuc counter	SMN2 splice up	KinaseGlo FLuc	NPC1 prom act	ELG1 genotoxic
C(=N\Nc1ncnc2nc[nH]c12)/c1cccs1	?	13.5µM*	35.5µM*	-21.9%	?	16.4µM*
c1ccc(-c2cn3c(n2)CCC3)cc1	0.3%	-5.4%	0.7%	-5.0%	0.2%	15.6%
COc1ccc2c(c1)CCc1c(C(=O)Nc3cc(OC)c(Cl)cc3OC)noc1-2	nt	-5.3%	3.3%	nt	nt	nt
O=C(c1ccco1)N1CCN(C(=O)c2cn(-c3ccccc3)nc2-c2ccc(F)cc2)CC1	11.8%	4.78µM*	nt	nt	5.0%	4.6%
O=C(NCCC1=CCCCC1)NC1CCCCC1	0.794µM*	6.75µM*	7.08µM*	0.4%	1.41µM*	?
Cc1ccc(C(=O)Nc2nc(C)c(C(=O)N(C)C)s2)o1	?	?	nt	nt	29.3%	?
Fc1ccccc1Nc1n[nH]c(=S)s1	?	?	12.6µM*	-0.2%	14.4%	?
Cc1ccc(CNC(=O)C(N=C2NS(=O)(=O)c3ccccc32)C(C)C)cc1 (stereo unspecified)	-0.5%	nt	nt	nt	-7.8%	-3.1%
Cc1cc(C)cc(NC(=O)C(Cc2ccccc2)NS(=O)(=O)c2ccc3c(c2)CCC(=O)N3)c1 (stereo unspecified)	nt	6.1%	-3.7%	nt	nt	nt
